A selection: hits, their analogues and other compounds. The true share with any hit is near 1.3%.
AGP1 TOR yeast = alters AGP1-GFP fluorescence in TOR pathway yeast screen | actives 0.02% (n = 320,000) | GFP response vs DMSO, % at 10 µM | S. cerevisiae AGP1-GFP multiplex flow cytometry, 3 h; GFP as percent of DMSO wells | AID 2066;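 active means GFP response relative to DMSO above a set limit, near screen average plus 3 SD, cut at about 150% in these data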;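 further: median GFP channel fluorescence of the gated AGP1 strain per well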
MEP2-GFP yeast = yeast TOR pathway MEP2-GFP modulation | S. cerevisiae MEP2-GFP strain, flow cytometry GFP, 3 h; 100% = DMSO control level | GFP response vs DMSO, % at 10 µM | actives 0.51% (n = 330,000) | AID 2016;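 active means GFP response versus DMSO above a set limit, roughly screen mean plus 3 SD, cut at about 180% in these data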;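 further: median GFP fluorescence of the barcode-gated MEP2-GFP cells per well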
Efflux pump inh = blocks antifungal efflux pumps in multiplex yeast assay | inhibition, % at 10 µM | actives 0.44% (n = 330,000) | S. cerevisiae Candida pump triplex, Nile Red efflux;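 active means plate passing quality check with inhibition over a set limit, or well fluorescence over plate mean plus 4 SD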;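 further: Nile Red retained in pooled yeast measured as flow cytometry median fluorescence; 0% = buffer negative control and 100% = Enniatin B positive control; higher means more Nile Red kept so more efflux inhibition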
LAP4 TOR yeast = yeast TOR pathway LAP4-GFP modulation; AID 2023; GFP response vs DMSO, % at 10 µM; S. cerevisiae LAP4-GFP multiplex, flow cytometry GFP, 3 h; median GFP as percent of DMSO wells; actives 0.34% (n = 320,000);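 active means GFP response vs DMSO above a set limit, about the screen mean plus 3 SD, cut at about 150% in these data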
RPL19A-GFP yeast = alters RPL19A-GFP fluorescence in TOR pathway yeast screen; actives 0.3% (n = 330,000); percent response vs DMSO, % at 10 µM; S. cerevisiae RPL19A-GFP strain, flow cytometry, 3 h; stronger effect = lower value;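 active means percent response vs DMSO below 50%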;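 further: median channel GFP fluorescence of the barcoded RPL19A-GFP strain; ratio of sample median GFP to plate DMSO average so 100% = DMSO; lower means less RPL19A-GFP as with rapamycin TOR inhibition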
CIT2-GFP yeast = alters CIT2-GFP fluorescence in TOR pathway yeast screen; S. cerevisiae CIT2-GFP strain, flow cytometry, 3 h; 100 means same as DMSO wells; actives 0.065% (n = 320,000); GFP response vs DMSO, % at 10 µM; AID 2029;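 active means GFP response relative to DMSO above a set limit, near the screen mean plus 3 SD, cut at about 150% in these data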;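 further: ratio of well median GFP fluorescence to mean of DMSO wells on the plate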
LAP4 cherry2 = yeast LAP4-GFP modulation, second cherry pick. GFP response vs DMSO, % at 10 µM. S. cerevisiae LAP4-GFP strain, flow cytometry GFP, 3 h. shares compounds with LAP4 TOR yeast. actives 20% (n = 590);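 active means GFP signal as percent of the solvent control above about 150%, meaning raised reporter expression, limit read from the data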;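 further: ratio of well median GFP fluorescence to plate DMSO mean so 100% = DMSO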
MEP2 cherry2 = reconfirmed MEP2-GFP TOR pathway modulator in yeast | shares compounds with LAP4 TOR yeast | S. cerevisiae MEP2-GFP strain, flow cytometry GFP, 3 h | GFP response vs DMSO, % at 10 µM | actives 10% (n = 590) | AID 2622;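 active means GFP signal above 150% of the solvent control wells, that is a rise of more than half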;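 further: median channel GFP fluorescence of all gated yeast cells per well; ratio of median GFP to plate DMSO average so 100% = DMSO level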
RPL19A GFP CP2 = second confirmation of modulators of TOR reporter RPL19A-GFP in yeast | GFP response vs DMSO, % at 10 µM | actives 3% (n = 590) | S. cerevisiae RPL19A-GFP strain, flow cytometry GFP, 3 h; stronger effect = lower value; 100% means same as DMSO wells | shares compounds with LAP4 TOR yeast;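 active means under 65% GFP response relative to DMSO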;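 further: median GFP channel fluorescence per well over the all cells gate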
CIT2-GFP pick2 = yeast CIT2-GFP TOR reporter modulation, second cherry pick; shares compounds with LAP4 TOR yeast; S. cerevisiae CIT2-GFP strain, flow cytometry GFP, 3 h; DMSO control wells read 100%; GFP response vs DMSO, % at 10 µM; actives 8% (n = 590);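 active means GFP response vs DMSO above about 150%, limit read from the data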;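 further: median green fluorescence per well over all gated yeast cells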
AGP1-GFP pick2 = reconfirmed modulator of AGP1-GFP TOR reporter in yeast | shares compounds with LAP4 TOR yeast | S. cerevisiae AGP1-GFP strain, flow cytometry GFP, 3 h | percent response vs DMSO, % at 10 µM | 590 tested, under 10 active | AID 2643;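 active means over 150 percent of DMSO response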;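 further: median GFP channel fluorescence over all cells without mother daughter split; sample median GFP divided by mean DMSO control so 100% equals DMSO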
s288c autofluor = counter-screen for compound autofluorescence in yeast s288c cells. AID 2757. 610 tested, under 10 active. S. cerevisiae s288c, 520 nm autofluorescence, flow cytometry, 3 h; stronger effect = higher value; zero means same as solvent-only cells. fluorescence change (kMESF span) at 33 µM. shares compounds with LAP4 TOR yeast;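 active means fluorescence span over the dose series, or activity score, above about 33, limit read from the data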
Yeast autofl DR = counter-screen for autofluorescence of TOR hits in yeast s288c; shares compounds with LAP4 TOR yeast; S. cerevisiae s288c parental, compound autofluorescence, flow cytometry, 3 h; fluorescence change (span) at 33 µM; 110 tested, under 10 active; AID 488829;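 active means fluorescence change span, or the activity score built from it, above 25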
TORC1 bypass gr = compounds blocking wildtype yeast growth but not TORC1 bypass cells; shares compounds with LAP4 TOR yeast; S. cerevisiae BY4741 spot growth rating, 48-72 h; stronger effect = lower value; growth rating (0-3) at 30 µM; 120 tested, under 10 active; AID 504456;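 active means growth rating at most 1 for wild type yeast while the TORC1 bypass strain still grows fully, rated 3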
* hit, by the source's call; x = not tested or not shown.

SMILES | AGP1 TOR yeast | MEP2-GFP yeast | Efflux pump inh | LAP4 TOR yeast | RPL19A-GFP yeast | CIT2-GFP yeast | s288c autofluor | others
COc1ccc(CNC(=O)COC(=O)CCc2c[nH]c3ccccc23)cc1 | 95.7 | 98.7 | -0.3 | 95.2 | 97.6 | 98.7 | x
C=CCNC(=O)/C(C#N)=C/c1ccc(OS(=O)(=O)c2ccc(C)cc2)c(OC)c1 | 82.2 | 85.8 | 0.3 | 185.6* | 80.0 | 80.1 | x | LAP4 cherry2=131.3;MEP2 cherry2=96.1;RPL19A GFP CP2=91.8;CIT2-GFP pick2=101.5;AGP1-GFP pick2=93.1
Cc1cc2ccccc2n1CCNC(=O)c1ccccc1 | 105.3 | 98.2 | -0.2 | 105.0 | 101.6 | 96.9 | x
O=C(NCc1ccco1)C(=O)NCC1OCCN1C(=O)c1ccc(Cl)cc1 (configuration not stated) | 95.1 | 165.2 | 0.0 | 97.5 | 57.0 | 97.8 | x | LAP4 cherry2=101.9;MEP2 cherry2=104.8;RPL19A GFP CP2=99.6;CIT2-GFP pick2=100.7;AGP1-GFP pick2=98.6
COc1cccc2c(=O)c(C(=O)NCc3cccs3)c[nH]c12 | 96.6 | 98.0 | 0.3 | 101.2 | 93.0 | 88.3 | 0.5 | LAP4 cherry2=101.0;MEP2 cherry2=103.2;RPL19A GFP CP2=99.8;CIT2-GFP pick2=98.4;AGP1-GFP pick2=103.3
Fc1ccc(-c2csc3ncnc(N4CCN(Cc5ccccc5)CC4)c23)cc1 | 98.6 | 105.8 | -0.1 | 100.1 | 100.6 | 106.7 | x
O=C1CCCC(=O)N1c1ccc(O)cc1 | 102.3 | 97.3 | -0.1 | 97.2 | 103.4 | 100.5 | x
O=C1Nc2ccccc2/C1=C\C(=O)c1ccccc1 | 84.9 | 90.8 | 0.3 | 226.0* | 80.3 | 79.9 | 0.4
Oc1ccc(CNc2ccccc2)c2cccnc12 | 98.8 | 105.3 | 0.1 | 78.2 | 94.5 | 102.0 | 0.4 | LAP4 cherry2=103.2;MEP2 cherry2=124.0;RPL19A GFP CP2=105.3;CIT2-GFP pick2=121.0;AGP1-GFP pick2=102.7
COc1ccc(CCNC2CC(=O)N(CCc3ccccc3)C2=O)cc1 (configuration not stated) | 105.2 | 102.3 | 0.0 | 95.4 | 99.6 | 99.2 | x
COc1ccc2[nH]c(C(=O)O)c(CCN3C(=O)c4cccc([N+](=O)[O-])c4C3=O)c2c1 | 31.7 | 150.7 | 0.1 | 97.5 | 64.1 | 91.6 | x | LAP4 cherry2=99.2;MEP2 cherry2=104.8;RPL19A GFP CP2=101.0;CIT2-GFP pick2=101.5;AGP1-GFP pick2=101.2
COc1ccc(NC(=O)N(C)C[C@H]2Oc3c(NC(=O)Cc4ccccc4)cccc3C(=O)N([C@H](C)CO)C[C@@H]2C)cc1 | 100.0 | 101.2 | 0.1 | 94.6 | 92.5 | 92.8 | x
CCCc1cc(=O)oc2cc(C)cc(OCC(=O)NC3CC3)c12 | 16.2 | 142.3 | 0.7 | 89.9 | 51.3 | 105.6 | 0.1 | LAP4 cherry2=98.2;MEP2 cherry2=99.6;RPL19A GFP CP2=98.9;CIT2-GFP pick2=104.3;AGP1-GFP pick2=98.5
CNC(CC(=O)c1ccc([N+](=O)[O-])cc1)C(Cl)(Cl)Cl (configuration not stated) | 86.3 | 82.2 | 9.4* | 194.8* | 79.5 | 81.4 | 2 | LAP4 cherry2=179.8*;MEP2 cherry2=188.0*;RPL19A GFP CP2=89.3;CIT2-GFP pick2=143.6;AGP1-GFP pick2=81.9
COc1ccc(N2C(=O)C(Cl)=C(NCc3ccccc3)C2=O)cc1 | 102.7 | 97.7 | 0.1 | 116.5 | 99.1 | 79.8 | -0.1
COc1ccc(OCC(=O)NNC(=S)NC(=O)C2CCCCC2)cc1 | 104.4 | 126.8 | -0.1 | 170.1* | 105.9 | 116.2 | 2.43 | LAP4 cherry2=240.4*;MEP2 cherry2=139.8;RPL19A GFP CP2=112.8;CIT2-GFP pick2=154.9*;AGP1-GFP pick2=105.6
O=C(Nc1ccc2c(c1)OCCO2)c1ccc(Cl)c([N+](=O)[O-])c1 | 91.5 | 86.2 | 0.1 | 157.7* | 90.9 | 76.4 | x | LAP4 cherry2=105.2;MEP2 cherry2=103.1;RPL19A GFP CP2=96.8;CIT2-GFP pick2=93.2;AGP1-GFP pick2=96.7
O=C(O)c1cccc(CN2C(=O)S/C(=C/c3cccc([N+](=O)[O-])c3)C2=O)c1 | 22.4 | 155.5 | 0.1 | 102.5 | 53.1 | 81.5 | x | LAP4 cherry2=98.1;MEP2 cherry2=99.8;RPL19A GFP CP2=102.8;CIT2-GFP pick2=102.9;AGP1-GFP pick2=98.8
C=CCCO[C@@H]1O[C@@H](C)[C@H](O)C[C@H]1O | 91.5 | 86.8 | 0.1 | 94.0 | 90.9 | 88.9 | x
CNc1nc(N)c([N+](=O)[O-])c(NCc2ccco2)n1 | x | x | x | x | x | x | x | Yeast autofl DR=0;TORC1 bypass gr=3
CC(C)CN(C(=O)CN(C)CC(=O)Nc1ccc(Cl)c(C(F)(F)F)c1)c1c(N)n(CC(C)C)c(=O)[nH]c1=O | 96.5 | 91.8 | 0.0 | 95.0 | 94.6 | 98.9 | x
CCOC(=O)c1c(NC(=O)c2c(Br)cnn2CC)sc(C)c1C | 98.6 | 100.0 | -0.1 | 99.4 | 101.2 | 104.0 | x
Cc1ccc(NC(=O)c2cnccn2)cc1S(=O)(=O)N1CCCCCC1 | 97.0 | 103.9 | -0.1 | 97.9 | 100.4 | 95.0 | x
Cc1ccccc1[C@@]1(C)ON(c2ccccc2C(F)(F)F)C1=O | 84.1 | 82.9 | 0.0 | 99.7 | 88.1 | 90.9 | -0.2 | LAP4 cherry2=125.0;MEP2 cherry2=106.5;RPL19A GFP CP2=104.2;CIT2-GFP pick2=113.1;AGP1-GFP pick2=101.5
Cn1nc(C(=O)OCC(=O)Nc2ccccc2OC(F)F)c2ccccc2c1=O | 110.6 | 109.1 | 0.2 | 113.3 | 112.9 | 103.3 | x
CC(=O)Oc1ccc2c(c1)Oc1cc(OC(C)=O)ccc1C21OC(=O)c2ccccc21 | 110.8 | 230.2* | 1.0 | 206.4* | 109.2 | 164.1* | x | LAP4 cherry2=148.3;MEP2 cherry2=174.7*;RPL19A GFP CP2=222.2;CIT2-GFP pick2=403.3*;AGP1-GFP pick2=119.0
Cc1ccc(-n2nc3c(=O)n(CCCC(=O)NCCc4ccccc4)nc(C)c3c2C)cc1 | 103.9 | 104.9 | 0.3 | 97.5 | 103.6 | 97.5 | x
Cc1ccc(C)c(N=Cc2c(O)c3ccccc3oc2=O)c1 | 76.2 | 108.0 | 0.0 | 85.5 | 101.0 | 84.3 | x
CCC1(c2ccccc2)ON(c2c(Br)cccc2Br)C1=O (configuration not stated) | 60.2 | 85.5 | -0.1 | 130.7 | 80.0 | 81.6 | 0.5 | LAP4 cherry2=124.0;MEP2 cherry2=118.1;RPL19A GFP CP2=99.8;CIT2-GFP pick2=113.1;AGP1-GFP pick2=94.3
COCc1cc(N2CCOCC2)nc(-c2ccccc2)n1 | 102.4 | 98.7 | 0.1 | 103.2 | 101.6 | 89.3 | x
